High-throughput results: PubChem BioAssay, Broad Institute
Tg IFNy HTS = blocks Toxoplasma gondii growth in the presence of IFN-gamma; 69,000 tested, 3.8% active; Toxoplasma gondii growth in IFN-gamma-treated host cells; hits give low values; activity change, negative = inhibition, % (concentration not given with the values); AID 1259416; in the data active means activity change below about -70%, passing the limit was not always enough;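 further: host cells are HeLa cells infected with Toxoplasma gondii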
Active calls of the source: *; ! = not confirmed by another sample. Many of the other results were omitted from the sample, so hits are more common in it than they were.

Screening Cc1ccnc(NCCNC2CCN(CC(C)C)CC2)c1 returned Tg IFNy HTS 1.
CNCCC(Oc1ccc(C(F)(F)F)cc1)c1ccccc1 (stereo not drawn) was read as Tg IFNy HTS -86*!.
Screening Cc1cc(F)ccc1NC(=O)Cn1ncc2c(N3CCOCC3)ncnc21 returned Tg IFNy HTS 111.
COc1ccc2nc(C)cc(Nc3ccccc3O)c2c1 was read as Tg IFNy HTS -63.
`Cc1cc(C(=O)NCc2ccc(-c3[nH]ncc3C(=O)N(C)Cc3ccccc3)cc2)on1` gave Tg IFNy HTS -42.
O=C1CCCN1c1ccc(S(=O)(=O)Nc2ccc(Oc3cccnc3)cc2)cc1 was read as Tg IFNy HTS -68.
For COc1ccc(-c2coc3cc(O)cc(O)c3c2=O)cc1 the results were Tg IFNy HTS 173.
`Cc1ccc(C(=O)Nc2ccc(-c3nc(Cn4cccn4)c(C)o3)cc2)c(C)c1` gave Tg IFNy HTS -59.
Screening CCCN(C)C[C@@H]1Oc2cc(/C=C/c3ccccc3)ccc2S(=O)(=O)N([C@@H](C)CO)C[C@H]1C returned Tg IFNy HTS -91*.
For COc1nc(OC)nc(-c2c[nH]c3ccc(C)cc23)n1 the results were Tg IFNy HTS -87*.
CC(C)C1CCC(C(=O)N[C@H](Cc2ccccc2)C(=O)O)CC1 (stereo partly drawn) was read as Tg IFNy HTS 16.
`COc1ccc(-c2c(C)[nH]n3c(=O)cc(-c4cccnc4)nc23)cc1OC` gave Tg IFNy HTS 0.
Screening Cc1cccc(NC(=O)CN2C(=O)CCc3cc(S(=O)(=O)N4CCC(C)CC4)ccc32)c1 returned Tg IFNy HTS -30.
`Cc1cnc(N2C[C@H]3C[C@H](C(=O)NCc4cccnc4)[C@@H](C2)O3)nc1` gave Tg IFNy HTS 178.
Screening Cc1ccc2cc(C)c3nn(CCNC(=O)C4CSC(c5ccncc5)=N4)c(=O)n3c2c1 (stereo not drawn) returned Tg IFNy HTS -110*.
`O=C(O)CC1(CC(=O)Nc2ccc(OC(F)(F)F)cc2)CCCC1` gave Tg IFNy HTS 36.
For Cc1ccc2c(c1)cc(C(=O)NCc1nc(Cc3ccccc3)no1)n2C the results were Tg IFNy HTS -53.
Screening O=C1CC2(CCN(C(=O)Cc3ccc4c(c3)OCO4)CC2)CN1 returned Tg IFNy HTS -57.
Cc1ccc(C(=O)NCCc2csc(-c3ccc(Cl)cc3)n2)cc1C was read as Tg IFNy HTS -30.
CCOc1ccc(S(=O)(=O)c2ccc(Cl)cc2)cc1 was read as Tg IFNy HTS 16.
Cc1ccc(CCNCC2(O)CCCN(Cc3ccc(F)c(F)c3)C2=O)o1 (stereo not drawn) was read as Tg IFNy HTS -19.
`C#C[C@]1(O)CC[C@@H]2C3[C@H](C)CC4=C(CCC(=O)C4)[C@H]3CC[C@@]21C` (stereo partly drawn) gave Tg IFNy HTS 3.
Screening CCCc1ncc(-c2ccncc2C)c(C2CCCN2C(=O)c2sc(NC)nc2C)n1 (stereo not drawn) returned Tg IFNy HTS -13.
Screening CSc1nc(C(=O)N2CCCC(Cn3cc(C(C)(C)C)nn3)C2)cs1 (stereo not drawn) returned Tg IFNy HTS -14.
For O=C(CCC1CCCC1)NCc1ccccn1 the results were Tg IFNy HTS -11.
Cc1cnn(Cc2nc(-c3ccc(NC(=O)c4ccc(F)cc4F)cc3)oc2C)c1 was read as Tg IFNy HTS -4.
For N#Cc1nccnc1S(=O)(=O)CCO the results were Tg IFNy HTS 30.
For CCN1CCC2(CC1)OC(=O)C(C)=C2C(=O)NCc1ccc(OC)c(OC)c1 the results were Tg IFNy HTS 116.
Screening O=C(Cn1c(SCC(=O)N2CCc3ccccc3C2)nc2ccccc21)NC1CCCC1 returned Tg IFNy HTS 3.
`O=C(c1ccc2ncnc(N3CCCC3)c2c1)N1CCCC1` gave Tg IFNy HTS -38.
For O=S(=O)(Cc1cc(Cl)sc1Cl)c1ccc(Cl)cc1 the results were Tg IFNy HTS -101*.
CCOC(=O)c1c[nH]c2ccc(OC)cc2c1=O was read as Tg IFNy HTS -88*.
For CCOc1ccc2oc(C)c(C(=O)N3C[C@@H](N)C[C@H]3C(=O)NC(C)C)c2c1 the results were Tg IFNy HTS 0.
CCc1nnc(SCC(=O)Nc2ccc(N3CCN(S(C)(=O)=O)CC3)cc2)o1 was read as Tg IFNy HTS -11.
Screening CS(=O)(=O)N1CCc2sc(C(=O)Nc3ccccc3F)cc21 returned Tg IFNy HTS -19.
CO[C@@H]1CN(C)C(=O)c2ccc(NC(=O)C3CCC3)cc2OC[C@H](C)N(Cc2ccccn2)C[C@@H]1C was read as Tg IFNy HTS -18.
For O=C(CN1CCOCC1)NC1CCN(CC2(c3ccccc3)CCCCC2)CC1 the results were Tg IFNy HTS -59.
Screening CN(C)C1CCN(C(=O)c2cnc(-c3noc4cc(-c5ccc(F)cc5)ccc34)s2)CC1 returned Tg IFNy HTS -82*.
For CC(C)c1cc(NC(=O)c2ccc(CN3CC[C@H](O)C3)cc2)n(C)n1 the results were Tg IFNy HTS 0.
`Cc1cccc(NC(=O)N2CCC(c3nc(C(=O)N(C)C)c(C)o3)CC2)c1C` gave Tg IFNy HTS -13.
COc1cccc(CNc2nc(-c3nnc(-c4cccc(Cl)c4)o3)nc3ccccc23)c1 was read as Tg IFNy HTS -86*.
C[C@@H]1CN([C@@H](C)CO)C(=O)c2cccc(NS(C)(=O)=O)c2O[C@@H]1CN(C)Cc1ccc(-c2ccccc2)cc1 was read as Tg IFNy HTS -1.
For CN(C)C(=O)c1ccc2ncnc(N3CCCCC3)c2c1 the results were Tg IFNy HTS -19.
`O=C(c1ccccc1)N1CCc2c([nH]c3ccccc23)C1c1ccc(Cl)cc1` (stereo not drawn) gave Tg IFNy HTS -99*.
CC(C)NC(=O)Nc1ccc2c(c1)C(=O)N(C)[C@@H]1CC[C@H](CC(=O)NCc3ccc(F)cc3)O[C@@H]1CO2 was read as Tg IFNy HTS -17.
For Cc1ccc(-c2nc(Cn3ccn4nc(-c5ccc(F)cc5)cc4c3=O)c(C)o2)cc1 the results were Tg IFNy HTS 112.
Cc1noc(-c2ccccc2OCC(=O)O)n1 was read as Tg IFNy HTS 62.
C#C[C@]1(O)CCC2C3CCC4=C(CCC(=O)C4)C3CC[C@@]21C (stereo partly drawn) was read as Tg IFNy HTS -80*.
CC(=O)c1ccc2c(c1)N(CCCN(C)C)c1ccccc1S2 was read as Tg IFNy HTS 11.
For CC(=O)c1ccc(-c2cccs2)s1 the results were Tg IFNy HTS -31.
Screening COc1ccccc1NC(=O)Cn1c(=O)cc(-c2nc(C3CC3)no2)c2ccccc21 returned Tg IFNy HTS -8.
For COc1nc(N)nc2c1ncn2[C@@H]1O[C@H](CO)[C@@H](O)[C@@H]1O the results were Tg IFNy HTS 14.
COc1ccccc1-c1ccc2c(c1)O[C@H](CN(C)CC1CCOCC1)[C@@H](C)CN([C@@H](C)CO)S2(=O)=O was read as Tg IFNy HTS -19.
Screening O=C(NCCc1csc(-c2ccc(F)cc2)n1)c1ccccc1 returned Tg IFNy HTS -81*.
For COc1ccc(-c2ccccc2OC(C)C(N)=O)cn1 (stereo not drawn) the results were Tg IFNy HTS 2.
CN1C(=O)c2cc(NC(=O)c3cscn3)ccc2OC[C@@H]2O[C@H](CC(=O)N3CCOCC3)CC[C@H]21 was read as Tg IFNy HTS 0.
`O=C(c1ccco1)N1CCC2(CC1)COCCN2CC1CC1` gave Tg IFNy HTS 1.
